Test results from PubChem BioAssay.
Inconclusive results are not listed. Calls of active or inactive are those of the source. Unless noted, no cut-off is given here; in the data, nearly all actives have AC50 up to about 26 µM.

What was measured:
[1] = growth inhibition of DIPG glioma cells, dose response, cell-based, SU-DIPG-XVII, MIPE5.0, CellTiter-Glo, qHTS (AID 1347060); conditions: SU-DIPG-XVII viability, CellTiter-Glo ATP luminescence;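 for AC50: cells exposed to compound for 48 hours before viability readout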
[2] = growth inhibition of DIPG glioma cells, dose response, cell-based, SU-DIPG-XIII, MIPE5.0, CellTiter-Glo, qHTS (AID 1347064; cut-off not given, nearly all actives have AC50 up to about 23 µM;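 for AC50: cells exposed to compound for 48 hours before the viability read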); conditions: SU-DIPG-XIII viability, CellTiter-Glo ATP luminescence
[3] = modifiers of HSF1 nuclear foci, imaging, Selleck Cancer Library (AID 1347162; in the data active = plate-normalised HSF1 focus index below about 0.46); conditions: human cells, at 10 µM; SSMD: measured here: HSF1 foci SSMD mean; cell count: measured here: cell number; plate-normalised HSF1 focus index: stronger effect = lower value
[4] = growth inhibition of DIPG glioma cells, dose response, cell-based, SU-DIPG-XIII, MIPE4.0, CellTiter-Glo, qHTS (AID 1347061; cut-off not given, nearly all actives have AC50 up to about 37 µM;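 note: cells exposed to compound for 48 hours before readout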); conditions: SU-DIPG-XIII viability, CellTiter-Glo ATP luminescence
[5] = target: NAD(+) hydrolase SARM1 (Homo sapiens) (UniProt Q6SZW1); assay: SARM1 TIR NADase inhibitors, cell lysate, NAD-Glo luminescence (AID 1508614;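 active = compound whose remaining NAD level is above about 45 nM, limit read from the data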;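 note: higher remaining NAD means stronger inhibition of SARM1 NADase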); conditions: SAM-TIR HEK293T lysate NADase, at 1 µM, stronger effect = higher value
[6] = circadian clock period modulators, cell-based, LOPAC library, luminescence reporter (AID 2774; call rule not given here;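 note: values are relative to mean of DMSO wells on each plate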); conditions: circadian reporter cells, at 7 µM, actives lie on both sides
[7] = tested on: Hepatitis C virus NS3 helicase; assay: HCV NS3 helicase inhibitors, primary screen, biochemical, fluorescence polarization, LOPAC1280 library (AID 687035; in the data active = inhibition above about 37%); conditions: Purified HCV NS3 helicase, Cy5-dT15 ssDNA binding fluorescence polarization; stronger effect = higher value; concentration not given here
[8] = Cy5 fluorescence quenching or enhancement artefacts, artefact control for HCV NS3 helicase inhibitor project, biochemical, LOPAC1280 (AID 687037; call rule not given here); conditions: Cy5-DNA-NS3h complex fluorescence interference counterscreen

Chain of NAD(+) hydrolase SARM1 (Homo sapiens) (Q6SZW1 whole entry, looked up): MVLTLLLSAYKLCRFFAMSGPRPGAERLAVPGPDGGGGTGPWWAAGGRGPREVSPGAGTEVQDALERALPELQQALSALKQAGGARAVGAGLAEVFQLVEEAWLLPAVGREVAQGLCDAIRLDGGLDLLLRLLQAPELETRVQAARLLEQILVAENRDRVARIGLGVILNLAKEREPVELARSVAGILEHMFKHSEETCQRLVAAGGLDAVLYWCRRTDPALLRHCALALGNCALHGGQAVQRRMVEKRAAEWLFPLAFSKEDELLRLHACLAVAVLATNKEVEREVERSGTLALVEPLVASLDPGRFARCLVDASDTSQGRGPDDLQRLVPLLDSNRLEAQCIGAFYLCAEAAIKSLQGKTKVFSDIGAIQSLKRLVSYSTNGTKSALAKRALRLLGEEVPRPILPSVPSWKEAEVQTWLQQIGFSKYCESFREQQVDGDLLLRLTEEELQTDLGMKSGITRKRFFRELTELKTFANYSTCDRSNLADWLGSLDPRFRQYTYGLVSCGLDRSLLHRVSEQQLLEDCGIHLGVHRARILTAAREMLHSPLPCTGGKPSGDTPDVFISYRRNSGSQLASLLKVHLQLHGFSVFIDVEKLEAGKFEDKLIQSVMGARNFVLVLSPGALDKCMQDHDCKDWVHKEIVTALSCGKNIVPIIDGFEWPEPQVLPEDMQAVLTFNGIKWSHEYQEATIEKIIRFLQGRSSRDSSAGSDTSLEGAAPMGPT

CCC1=C[C@@H]2CN(C1)Cc1c([nH]c3ccccc13)[C@@](C(=O)OC)(c1cc3c(cc1OC)N(C)[C@H]1[C@@](O)(C(=O)OC)[C@H](OC(C)=O)[C@]4(CC)C=CCN5CC[C@]31[C@@H]54)C2
AC50 [1]: 0.204 µM (active) | AC50 [2]: 2.29 µM (active) | SSMD [3]: 1.19 | cell count [3]: 6320 | plate-normalised HSF1 focus index [3]: 1.08 (inactive)

Cc1ccccc1C(=O)Nc1ccc(C(=O)N2CCCC(O)c3cc(Cl)ccc32)c(C)c1 (stereo unspecified)
outcome [1]: inactive | outcome [4]: inactive

Cc1nnc(C(=O)NC(C)(C)c2nc(C(=O)NCc3ccc(F)cc3)c(O)c(=O)n2C)o1
outcome [1]: inactive | outcome [4]: inactive

CCCCN(CCCC)CC(O)c1cc(Cl)cc2c1-c1ccc(Cl)cc1/C2=C/c1ccc(Cl)cc1 (stereo unspecified)
outcome [4]: inactive

O=c1cc(O)c(Cl)c[nH]1
outcome [1]: inactive | outcome [4]: inactive | outcome [2]: inactive

C[C@]12CCC(=O)C=C1[C@@H]1C[C@@H]1[C@H]1[C@@H]3[C@@H]4C[C@@H]4[C@@]4(CCC(=O)O4)[C@@]3(C)CC[C@@H]12
outcome [1]: inactive | outcome [4]: inactive | outcome [2]: inactive | remaining NAD [5]: 10 nM (inactive)

C=CC(=O)Nc1cc2c(Nc3ccc(F)c(Cl)c3)ncnc2cc1OCCCN1CCOCC1
AC50 [1]: 6.61 µM (active) | AC50 [2]: 9.34 µM (active)

CC(C(=O)O)c1ccc2c(c1)CC(=O)c1ccccc1S2 (stereo unspecified)
outcome [1]: inactive | AC50 [4]: 0.0059 µM (active) | outcome [2]: inactive

O=P(O)(O)C(O)(Cn1ccnc1)P(=O)(O)O
outcome [1]: inactive | outcome [4]: inactive | outcome [2]: inactive

Clc1ccc(C(Cn2ccnc2)OCc2c(Cl)cccc2Cl)c(Cl)c1 (stereo unspecified)
AC50 [1]: 23.5 µM (active) | AC50 [2]: 20.9 µM (active)

COc1ccc2cccc(CCNC(C)=O)c2c1
outcome [4]: inactive | outcome [2]: inactive

COCCCN1CCC(NC(=O)c2cc(Cl)c(N)c3c2OCC3)CC1
outcome [1]: inactive

N=C(N)c1ccc2cc(OC(=O)c3ccc(N=C(N)N)cc3)ccc2c1
outcome [4]: inactive | outcome [2]: inactive

CN(C)C(=O)COC(=O)Cc1ccc(OC(=O)c2ccc(N=C(N)N)cc2)cc1
outcome [1]: inactive | outcome [2]: inactive

N[C@@H](Cc1c[nH]c2ccc(O)cc12)C(=O)O
period change [6]: -0.25 h (inactive) | inhibition [7]: -3% (inactive) | fluorescence ratio (interference) [8]: 1 (inactive) | outcome [1]: inactive | outcome [4]: inactive | outcome [2]: inactive

CNC(=O)c1ccccc1Sc1ccc2c(/C=C/c3ccccn3)n[nH]c2c1
AC50 [1]: 1.32 µM (active) | AC50 [2]: 1.48 µM (active) | SSMD [3]: 5.16 | cell count [3]: 7390 | plate-normalised HSF1 focus index [3]: 1.18 (inactive)

COC(c1ccccc1)(c1ccccc1)[C@H](Oc1nc(C)cc(C)n1)C(=O)O
outcome [4]: inactive

c1cnc2cc3c(cc2n1)C1CNCC3C1
outcome [1]: inactive | outcome [4]: inactive | outcome [2]: inactive

N#Cc1c(N(CC(=O)O)CC(=O)O)sc(C(=O)O)c1CC(=O)O
outcome [1]: inactive | outcome [4]: inactive | outcome [2]: inactive

Clc1ccc(C(Cn2ccnc2)OCc2ccc(Sc3ccccc3)cc2)c(Cl)c1 (stereo unspecified)
AC50 [1]: 20.9 µM (active) | AC50 [2]: 20.9 µM (active)

Cc1cc2c(cc1CC(=O)c1sccc1S(=O)(=O)Nc1onc(C)c1Cl)OCO2
outcome [1]: inactive

CCOC(=O)c1ccc(C#Cc2ccc3c(c2)C(C)(C)CCS3)nc1
AC50 [1]: 26.3 µM (active)

Cc1ccc(C(=O)c2cc(O)c(O)c([N+](=O)[O-])c2)cc1
outcome [1]: inactive | outcome [4]: inactive | outcome [2]: inactive

CC(C)OC(=O)OCOP(=O)(CO[C@H](C)Cn1cnc2c(N)ncnc21)OCOC(=O)OC(C)C
outcome [4]: inactive

O=[N+]([O-])c1cncn1CCN1CCOCC1
outcome [1]: inactive | outcome [2]: inactive

CC(=O)OCC(=O)[C@@]12N=C(C)O[C@@H]1C[C@H]1[C@@H]3CCC4=CC(=O)C=C[C@]4(C)[C@H]3[C@@H](O)C[C@@]12C
outcome [1]: inactive | outcome [4]: inactive | outcome [2]: inactive | remaining NAD [5]: 10 nM (inactive)

CC(C)(C)C(=O)Oc1ccc(S(=O)(=O)Nc2ccccc2C(=O)NCC(=O)O)cc1
inhibition [7]: -5% (inactive) | fluorescence ratio (interference) [8]: 0.9 (inactive) | outcome [1]: inactive | outcome [4]: inactive | outcome [2]: inactive

CC(C)C[C@H](NC(=O)[C@H](CCc1ccccc1)NC(=O)CN1CCOCC1)C(=O)N[C@@H](Cc1ccccc1)C(=O)N[C@@H](CC(C)C)C(=O)[C@@]1(C)CO1
AC50 [1]: 0.0148 µM (active) | AC50 [2]: 0.00742 µM (active)

CCCCc1oc2ccc(NS(C)(=O)=O)cc2c1C(=O)c1ccc(OCCCN(CCCC)CCCC)cc1
AC50 [1]: 13.2 µM (active) | AC50 [4]: 18.7 µM (active) | AC50 [2]: 11.8 µM (active)

COc1ccc(-c2ccc3cc(C(=O)O)ccc3c2)cc1C12CC3CC(CC(C3)C1)C2
AC50 [1]: 3.32 µM (active) | remaining NAD [5]: 10 nM (inactive)

CC(=O)N[C@H]1[C@H]([C@H](O)[C@H](O)CO)OC(C(=O)O)=C[C@@H]1N=C(N)N
outcome [4]: inactive

CN1CCCN=C1/C=C/c1cccs1
outcome [1]: inactive

CC1(C)CCC(C)(C)c2cc(NC(=O)c3ccc(C(=O)O)cc3)ccc21
outcome [1]: inactive | AC50 [4]: 23.5 µM (active) | outcome [2]: inactive

Cc1cc(=O)c2c(O)c3c(O)cc(=O)c4c3c3c(cc(O)c1c23)C(C)(C)C=4O
AC50 [4]: 11.8 µM (active)

CCOC(=O)c1c(C)n(C)c2ccc(O)cc12
outcome [1]: inactive

O=C(Nc1ccc(S(=O)(=O)N2CCOCC2)cc1)c1cc(Cl)ccc1NS(=O)(=O)c1ccc(Cl)s1
outcome [1]: inactive

Cc1ccc(Nc2nccc(N(C)c3ccc4c(C)n(C)nc4c3)n2)cc1S(N)(=O)=O
AC50 [1]: 3.32 µM (active) | AC50 [2]: 3.72 µM (active) | SSMD [3]: 1.61 | cell count [3]: 7340 | plate-normalised HSF1 focus index [3]: 1.1 (inactive)
